Laboratory results reported in PubChem BioAssay (NCATS).
“And” between values parts separate entries of the source, which are not always exact repeats. Equal entries are not always repeated. Records with an inconclusive call do not appear. Unmarked numbers belong to inactive results. The source made the active and inactive calls. Calls follow the shape of the dose curve; as a rule, active = well fitted curve in the direction sought with a large enough effect; inconclusive = small, poorly fitted or top-dose-only effect, or another doubt; inactive = no such curve, though single readings can be large; an effect the other way counts as inactive or inconclusive.

Assay: Viability qHTS for spleen associated tyrosine kinase inhibitor (SYKi) drug resistant MV4-11 cells (AID 1963824); also: nearly all actives have a fitted effect of over 35% in size
Conditions: SYKi-resistant MV4-11 viability, CellTiter-Glo, 72 h; series mostly up to 45 µM; viability, % of control: at the top concentration
Method in brief: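 SYK-inhibitor-resistant MV4-11 AML cells were seeded at 500 per well onto compound and cultured 72 hours (37 °C, 5% CO2). CellTiter-Glo was then added, and after 10 min at room temperature, luminescence gave viability.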
Potency is read from the fitted curve at half-maximal effect.

SMILES | Potency | viability, % of control
COc1cc(F)ccc1-c1ncnc(Nc2cccc(CS(C)(=N)=O)c2)n1 (stereo not drawn) | 1.16 µM (active) | 
CC(C)(O)c1ccccc1CC[C@@H](SCC1(CC(=O)O)CC1)c1cccc(/C=C/c2ccc3ccc(Cl)cc3n2)c1 |  | 71%
CC(=O)N1CCC[C@H]1C(=O)N[C@@H](Cc1cnc[nH]1)C(=O)N[C@@H](CO)C(=O)N[C@@H](CS)C(=O)N[C@@H](CC(N)=O)C(N)=O |  | 91.3%
Nc1ccc(/C=C/C(=O)NCc2cc3cc(-c4ccc(C(=O)N5CCC(F)(F)CC5)cc4)cc(-c4ccc(F)cc4)c3o2)cn1 | 0.206 µM (active) | 
CN1CC(=O)N2[C@H](c3ccc4c(c3)OCO4)c3[nH]c4ccccc4c3C[C@@H]2C1=O |  | 93.5%
COc1ccc2nc3n[nH]c(C)c3c(NCCOCCO)c2c1 | 16.4 µM (active) and 13.2 µM (active) | 
CC(=O)c1cc2c(o1)C(=O)c1ccccc1C2=O | 1.32 µM (active) | 
Cc1nc2cccc(N)c2c(=O)n1C1CCC(=O)NC1=O (stereo not drawn) |  | 91.9%
COC(=O)/C=C/C(=O)OC |  | 106%
C=CCCCCCCCCC(=O)O |  | 73%
COCCOC(=O)N1CCN(S(=O)(=O)c2cc(F)c(Oc3ccc(Cl)cc3)c(F)c2)C(C(=O)NO)C1 (stereo not drawn) | 5.9 µM (active) | 
Cc1[nH]c2ccccc2c1CCNCc1ccc(/C=C/C(=O)NO)cc1 | 0.0263 µM (active) | 
CCCCc1nc2cc(/C=C/C(=O)NO)ccc2n1CCN(CC)CC | 291 nM (active) and 468 nM (active) | 
CCN(c1cc(C#CCN2CCOCC2)cc(C(=O)NCc2c(C)cc(C)[nH]c2=O)c1C)C1CCC(N(C)CCOC)CC1 (stereo not drawn) | inactive | 
CSc1ccc(C(=O)/C=C/c2cc(C)c(OC(C)(C)C(=O)O)c(C)c2)cc1 | 4.28 µM (active) | 
c1ccc(-c2ccc(CNc3nc(-c4ccccn4)nnc3-c3ccccc3)cc2)cc1 | 1.03 µM (active) | 
CC1=NN(c2ccc(C(=O)O)cc2)C(=O)/C1=C/c1ccc(-c2cc(C)c(C)cc2[N+](=O)[O-])o1 | 18.6 µM (active) | 
NC(=O)c1nc(F)c[nH]c1=O | inactive | 
CN1[C@@H]2CCC[C@H]1CC(NC(=O)c1nn(C)c3ccccc13)C2 (stereo partly drawn) |  | 91.5%
COc1cc2nccc(Oc3ccc(NC(=O)c4cn(C(C)C)c(=O)n(-c5ccc(F)cc5)c4=O)cc3F)c2cc1OC | 0.468 µM (active) | 

SMILES | Potency | viability, % of control
O=C1NCC2(CCN(CCc3ccccc3)CC2)O1 |  | 101%
CCCCCN(CCCOC)C(=O)C(CCC(=O)O)NC(=O)c1ccc(Cl)c(Cl)c1 (stereo not drawn) |  | 67.8%
COc1cc(C(=O)NC2CCCNC2)cc(OC)c1OC (stereo not drawn) |  | 92.9%
C[C@@H](O)[C@@H]1NC(=O)[C@H](CCCCN)NC(=O)[C@@H](Cc2c[nH]c3ccccc23)NC(=O)[C@H](Cc2ccccc2)NC(=O)[C@@H](NC(=O)[C@H](N)Cc2ccccc2)CSSC[C@@H](C(=O)N[C@H](CO)[C@@H](C)O)NC1=O |  | 94.4% [at 17.3 µM]
C[C@@]1(c2ncncc2F)NC(=O)c2cc(-c3cn[nH]c3)ccc21 | 20.9 µM (active) | 
CCCCN1C[C@H](O)[C@@H](O)[C@H](O)[C@H]1CO |  | 104%
CCN(CC)CCNC(C(=O)OCCC(C)C)c1ccccc1 (stereo not drawn) |  | 90.8%
CC/C=C(\C(=O)N[C@@H]1C(=O)N2C(C(=O)OCOC(=O)C(C)(C)C)=C(COC(N)=O)CS[C@H]12)c1csc(N)n1 |  | 70.2%
Cc1ccc([N+](=O)[O-])cc1S(=O)(=O)N(C)/N=C/c1cnc2ccc(Br)cn12 | 16.4 nM (active) and 46.8 nM (active) | 
C[C@@H](O)[C@@H](C)Oc1nc(Nc2ccc(S(=N)(=O)C3CC3)cc2)ncc1C(F)(F)F (stereo partly drawn) | 11.8 µM (active) | 
CCCN1CCCC[C@H]1C(=O)Nc1c(C)cccc1C |  | 81.6%
C[C@]12C=CC(=O)C=C1CC[C@@H]1[C@@H]2[C@@H](O)C[C@@]2(C)[C@H]1CC[C@]2(O)C(=O)CO |  | 53.1%
CCCCOC(=O)NS(=O)(=O)c1sc(CC(C)C)cc1-c1ccc(Cn2ccnc2)cc1 | 14.8 µM (active) | 
CCOC(=O)C1=C(C)NC(C)=C(C(=O)OCC)C1c1ccccc1/C=C/C(=O)OC(C)(C)C | 4.73 µM (active) | 
Nc1c(NC/C=C\COc2cc(CN3CCCCC3)ccn2)c(=O)c1=O |  | 87.5% [at 17.3 µM]
CC(=O)N[C@@H](CC(C)C)C(=O)O |  | 108%
Nc1ccc(S(=O)(=O)Nc2cnc3ccccc3n2)cc1 |  | 79.2%
Cc1c(O)cccc1C(=O)NC(CSc1ccccc1)C(O)CN1CC2CCCCC2CC1C(=O)NC(C)(C)C (stereo not drawn) | 11.8 µM (active) | 
COc1cc(N2CCC(N)CC2)ccc1Nc1ncc(Cl)c(-c2c[nH]c3ccccc23)n1 | 18.4 nM (active) and 37.2 nM (active) | 

Assay: Cellular viability qHTS for adrenocortical cancer (ACC) cell line SW-13 (AID 1963989); also: nearly all actives have a fitted effect of over 65% in size;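 as to activity (max response): cells grown in serum-free medium with ITS supplement; % is scaled to controls: 0 for no effect and ±100 for the full control effect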
Conditions: SW-13 ACC cells viability, CellTiter-Glo, 48 h; activity (max response): active compounds read low
Method in brief: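 Luminescent ATP read-out (CellTiter-Glo, 20 min at room temperature) measured metabolically competent SW-13 cells after 48 h compound treatment. Final concentrations spanned up to 46 uM; bortezomib served as positive control.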

SMILES | Potency | activity (max response)
COc1cc(F)ccc1-c1ncnc(Nc2cccc(CS(C)(=N)=O)c2)n1 (stereo not drawn) | 6.31 µM (active) | 
CC(C)(O)c1ccccc1CC[C@@H](SCC1(CC(=O)O)CC1)c1cccc(/C=C/c2ccc3ccc(Cl)cc3n2)c1 |  | 11.5%
CC(=O)N1CCC[C@H]1C(=O)N[C@@H](Cc1cnc[nH]1)C(=O)N[C@@H](CO)C(=O)N[C@@H](CS)C(=O)N[C@@H](CC(N)=O)C(N)=O |  | -17.6%
Nc1ccc(/C=C/C(=O)NCc2cc3cc(-c4ccc(C(=O)N5CCC(F)(F)CC5)cc4)cc(-c4ccc(F)cc4)c3o2)cn1 | 1.12 µM (active) | 
CN1CC(=O)N2[C@H](c3ccc4c(c3)OCO4)c3[nH]c4ccccc4c3C[C@@H]2C1=O |  | 17.1% and 13.1%
COc1ccc2nc3n[nH]c(C)c3c(NCCOCCO)c2c1 |  | 0.542%
CC(=O)c1cc2c(o1)C(=O)c1ccccc1C2=O | 3.16 µM (active) | 
Cc1nc2cccc(N)c2c(=O)n1C1CCC(=O)NC1=O (stereo not drawn) |  | 3.79%
COC(=O)/C=C/C(=O)OC |  | -9.41%
C=CCCCCCCCCC(=O)O |  | 9.7%
COCCOC(=O)N1CCN(S(=O)(=O)c2cc(F)c(Oc3ccc(Cl)cc3)c(F)c2)C(C(=O)NO)C1 (stereo not drawn) | 5.01 µM (active) | 
Cc1[nH]c2ccccc2c1CCNCc1ccc(/C=C/C(=O)NO)cc1 | 0.251 µM (active) | 
CCCCc1nc2cc(/C=C/C(=O)NO)ccc2n1CCN(CC)CC | 2 µM (active) | 
CCN(c1cc(C#CCN2CCOCC2)cc(C(=O)NCc2c(C)cc(C)[nH]c2=O)c1C)C1CCC(N(C)CCOC)CC1 (stereo not drawn) |  | 7.49%
CSc1ccc(C(=O)/C=C/c2cc(C)c(OC(C)(C)C(=O)O)c(C)c2)cc1 | 35.5 µM (active) | 
c1ccc(-c2ccc(CNc3nc(-c4ccccn4)nnc3-c3ccccc3)cc2)cc1 | 11.2 µM (active) | 
CC1=NN(c2ccc(C(=O)O)cc2)C(=O)/C1=C/c1ccc(-c2cc(C)c(C)cc2[N+](=O)[O-])o1 |  | 11.6%
NC(=O)c1nc(F)c[nH]c1=O |  | 0.237%
CN1[C@@H]2CCC[C@H]1CC(NC(=O)c1nn(C)c3ccccc13)C2 (stereo partly drawn) |  | 2.83%
COc1cc2nccc(Oc3ccc(NC(=O)c4cn(C(C)C)c(=O)n(-c5ccc(F)cc5)c4=O)cc3F)c2cc1OC |  | 9.27%

SMILES | Potency | activity (max response)
O=C1NCC2(CCN(CCc3ccccc3)CC2)O1 |  | 4.78%
CCCCCN(CCCOC)C(=O)C(CCC(=O)O)NC(=O)c1ccc(Cl)c(Cl)c1 (stereo not drawn) |  | 5.62%
COc1cc(C(=O)NC2CCCNC2)cc(OC)c1OC (stereo not drawn) |  | 8.49%
C[C@@H](O)[C@@H]1NC(=O)[C@H](CCCCN)NC(=O)[C@@H](Cc2c[nH]c3ccccc23)NC(=O)[C@H](Cc2ccccc2)NC(=O)[C@@H](NC(=O)[C@H](N)Cc2ccccc2)CSSC[C@@H](C(=O)N[C@H](CO)[C@@H](C)O)NC1=O |  | -1.31%
C[C@@]1(c2ncncc2F)NC(=O)c2cc(-c3cn[nH]c3)ccc21 |  | -10.1%
CCCCN1C[C@H](O)[C@@H](O)[C@H](O)[C@H]1CO |  | -2.93%
CCN(CC)CCNC(C(=O)OCCC(C)C)c1ccccc1 (stereo not drawn) |  | -2.2%
CC/C=C(\C(=O)N[C@@H]1C(=O)N2C(C(=O)OCOC(=O)C(C)(C)C)=C(COC(N)=O)CS[C@H]12)c1csc(N)n1 |  | 13.8%
Cc1ccc([N+](=O)[O-])cc1S(=O)(=O)N(C)/N=C/c1cnc2ccc(Br)cn12 | 0.282 µM (active) | 
C[C@@H](O)[C@@H](C)Oc1nc(Nc2ccc(S(=N)(=O)C3CC3)cc2)ncc1C(F)(F)F (stereo partly drawn) |  | 4.29%
CCCN1CCCC[C@H]1C(=O)Nc1c(C)cccc1C |  | 4.43%
C[C@]12C=CC(=O)C=C1CC[C@@H]1[C@@H]2[C@@H](O)C[C@@]2(C)[C@H]1CC[C@]2(O)C(=O)CO |  | -7.97% and -0.878%
CCCCOC(=O)NS(=O)(=O)c1sc(CC(C)C)cc1-c1ccc(Cn2ccnc2)cc1 | 28.2 µM (active) | 
CCOC(=O)C1=C(C)NC(C)=C(C(=O)OCC)C1c1ccccc1/C=C/C(=O)OC(C)(C)C | 16.4 µM (active) | 
Nc1c(NC/C=C\COc2cc(CN3CCCCC3)ccn2)c(=O)c1=O |  | 4.55%
CC(=O)N[C@@H](CC(C)C)C(=O)O |  | 7.87%
Nc1ccc(S(=O)(=O)Nc2cnc3ccccc3n2)cc1 |  | 8.58%
Cc1c(O)cccc1C(=O)NC(CSc1ccccc1)C(O)CN1CC2CCCCC2CC1C(=O)NC(C)(C)C (stereo not drawn) | 28.2 µM (active) | 
COc1cc(N2CCC(N)CC2)ccc1Nc1ncc(Cl)c(-c2c[nH]c3ccccc23)n1 | 3.16 µM (active) | 
